# Compounds with a hit are over-represented: about 3.2% of the library has one in this group of screens.
# TMEM16A act: mouse TMEM16A channel activation, primary screen; HEK293 TMEM16A/YFP-H148Q/I152L, iodide quench fluorescence; hits give low values; 0.3% of 340,000 active; B-score at 10 µM; Q8BHY3;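 active means fluorescence-ratio B-score plate-corrected deviation score at least 3 library SD below zero, with starting fluorescence score within 5 deviations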;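 further: channel opened by trigger with iodide after compound preincubation; score built on the fluorescence ratio of max minus min over baseline; more negative score means more quench and so TMEM16A activation or potentiation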
# Kir21 inh: blocks the mouse Kir2.1 inward-rectifier potassium channel | 0.85% of 310,000 active | B-score at 10 µM | HEK293-Kir2.1, FluxOR thallium flux fluorescence; hits give low values | P35561;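 active means fluorescence ratio B-score at or below minus 3 SD of library scores, with starting-brightness B-score within 2 SD, cut at about -4.2 in these data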;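 further: channel flux triggered by added potassium and thallium sulfate stimulus; B-score of peak minus minimum fluorescence over baseline after thallium stimulus; more negative B-score means stronger Kir2.1 block with less thallium influx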
# CHT PAM: allosteric activators of human choline transporter CHT | AID 488977 | 0.49% of 310,000 active | B-score at 10 µM | CHT-expressing cells, membrane potential dye, choline EC20; hits give high values; LV-AA mutant CHT in HEK293 cells;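 active means initial fluorescence not abnormally high and integrated response B-score, plate-corrected, over 3 SD above library mean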
# Rce1 inhib: yeast Ras-converting enzyme inhibition | yeast membranes, quenched prenylated peptide cleavage fluorescence | calls only | 0.27% of 290,000 active;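 active means fall in fluorescence gain of 50% or more versus controls, with final raw signal at or below 3038400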;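 further: plate controls were neutral control wells for no effect and wells lacking membranes for full effect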
# Target sequence (Q03530 whole entry, looked up): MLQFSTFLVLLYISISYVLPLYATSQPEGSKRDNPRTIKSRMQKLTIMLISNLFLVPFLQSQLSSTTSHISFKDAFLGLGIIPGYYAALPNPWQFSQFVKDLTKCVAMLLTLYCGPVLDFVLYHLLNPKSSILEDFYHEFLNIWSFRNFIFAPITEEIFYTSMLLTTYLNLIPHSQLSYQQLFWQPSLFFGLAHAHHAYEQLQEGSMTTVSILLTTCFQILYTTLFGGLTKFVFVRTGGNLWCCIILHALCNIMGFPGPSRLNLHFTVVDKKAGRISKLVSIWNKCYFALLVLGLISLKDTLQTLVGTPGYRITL
# ANO1 block: mouse TMEM16A channel inhibition, primary screen; Q8BHY3; HEK293 TMEM16A/YFP iodide influx fluorescence, ionomycin; normalized B-score (activity score, 25-100; higher = stronger inhibition) at 10 µM; 1.2% of 310,000 active; AID 588511;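 active means ratio plate-corrected score three or more library SD toward inhibition, starting fluorescence score within five deviations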;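 further: score derived from kinetic fluorescence span divided by baseline fluorescence per well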
# CHT inh: inhibitors of human choline transporter CHT. 0.86% of 310,000 active. Q9GZV3. B-score at 10 µM. CHT-expressing cells, membrane potential dye, choline response; hits give low values;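 active means B-score over 3 SD under the library average, and starting fluorescence ratio not unusually high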;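 further: choline stimulus applied at its EC90 after an EC20 pre-addition; B-score computed on integrated fluorescence ratio after choline addition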
# hERG ctr: blocks human hERG, in counter-screen for Kir2.1 inhibitors; shares compounds with Kir21 inh; hERG-expressing cells, thallium flux; inhibition, % at 10 µM; 20% of 320 active; AID 2236;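 further: host cells are CHO cells stably expressing hERG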
# KCNK9 inh: human KCNK9 off-target activity of Kir2.1 blockers; KCNK9-expressing cells, ion flux inhibition; 5% of 320 active; inhibition, % at 10 µM; shares compounds with Kir21 inh
# Kir2-1 patch inh: mouse Kir2.1 inward rectifier channel inhibition; inhibition, % at 25 µM; 71% of 320 active; shares compounds with Kir21 inh; Kir2.1 cells, automated patch-clamp current inhibition
# CHT inh conf: confirmation of human choline transporter CHT inhibitors. shares compounds with CHT inh. AID 493221. CHT activity remaining % of control (hits give low values), % at 10 µM. CHT-expressing cells, choline membrane potential dye; LV-to-AA substituted CHT, HEK293 cells. 70% of 2,400 active;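 active means choline transporter activity left, mean of duplicates at 10 µM, below buffer-only control mean minus 3 SD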;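 further: depolarization triggered by choline at its EC90 following an EC20 pre-addition; 0% = hemicholinium-3 full block and 100% = buffer-only control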
# HEK293 MPD ctr: CHT inhibitor counter-screen hit in parental HEK293 cells. membrane potential ratio readout (active if shifted either direction beyond buffer ±3SD; no single direction) at 10 µM. shares compounds with CHT inh. 4% of 2,400 active. AID 493222. membrane potential dye, choline response; active = decrease or increase beyond buffer ±3SD;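 further: parental cells lack the transporter so any hit is non-specific; ratio is peak minus trough fluorescence over baseline after EC90 choline challenge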
# TMEM16A reconf: re-confirmation of mouse TMEM16A chloride channel inhibitors. HEK293 TMEM16A/YFP-H148Q, iodide quench fluorescence; ionomycin added to raise cell calcium. 39% of 2,300 active. inhibition, % at 10 µM. shares compounds with ANO1 block;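 active means mean duplicate percent inhibition, scaled so buffer wells are 0 and the reference blocker 100, over three buffer SD above buffer mean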
# HEK293 Ca mobil: counter-screen for TMEM16A inhibitors: effect on calcium mobilization | shares compounds with ANO1 block | calcium response (% of ionomycin), % at 10 µM | TMEM16A/YFP HEK293, Fluo4 calcium mobilization | AID 652231 | 2% of 2,300 active;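 active means duplicate-averaged calcium signal over 20% of the ionomycin maximum, relative to buffer baseline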;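 further: each well's signal is peak minus trough fluorescence divided by its pre-addition baseline; 0% = buffer wells and 100% = ionomycin wells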
# Parental YFP cnt: counter-screen for TMEM16A inhibitors: effect in parental YFP-HEK293 cells | AID 652233 | iodide YFP quench, ionomycin | 2,300 tested, under 10 active | YFP ratio F(max-min)/F0 at 10 µM | shares compounds with ANO1 block;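 active means yellow fluorescent protein signal ratio exceeding the buffer control mean by over 5 SD of those controls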;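 further: ratio is mean of duplicate wells from kinetic YFP trace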
# ClC-1 rat inh: rat ClC-1 inhibition, TMEM16A specificity screen | shares compounds with ANO1 block | CHO ClC-1-YFP, iodide influx fluorescence quench; iodide control reads 0, buffer control 100 | ratio percent, % at 10 µM | 2,300 tested, under 10 active;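 active means duplicate-mean ratio percent above the mean of iodide-only control wells, which defines zero, plus 5 of their SD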;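 further: higher percent means stronger block of ClC-1 iodide influx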
# Numbers without * were called inactive; i = inactive; . = not tested or not shown; + = active, no number. Unless noted, how the calls were made is not given here.
SMILES,TMEM16A act,Kir21 inh,CHT PAM,Rce1 inhib,ANO1 block,CHT inh,CHT inh conf,HEK293 MPD ctr,others
O=C1C(Cc2c[nH]c3ccccc23)NC(=S)N1Cc1ccccc1 (stereo not drawn),i,-6.4*,i,+,i,i,.,.,hERG ctr=i;KCNK9 inh=i;Kir2-1 patch inh=12%*
Cc1ccccc1/C=C/C(=O)NCC(=O)N1CCC(N(C)C2CCCCC2C)CC1 (stereo not drawn),i,0.35,i,i,i,-13*,21%*,i,
O=C(Nc1ccccc1)c1nnn(Cc2ccccc2)c1NC(=O)C(F)(F)F,i,-0.38,i,i,i,-5*,32%*,i,
O=C(COc1ccccc1/C=C1\SC(=O)NC1=O)Nc1ccccc1,i,2.9,i,i,i,-5.7*,51%*,i,
C#Cc1ccc([C@H]2C=C(C(=O)NCc3ccccc3)O[C@@H](OCc3ccc(CO)cc3)C2)cc1,i,-1.2,i,i,i,i,.,.,
O=C(NCc1cccc(C(F)(F)F)c1)c1cc(Cl)ccc1Cl,i,-0.44,i,i,i,-5.8*,i,i,
O=C(CN1CCN(Cc2ccc(Cl)cc2)CC1)N1CCc2ccccc21,i,-9.5*,i,i,i,-6.2*,48%*,i,hERG ctr=i;KCNK9 inh=i;Kir2-1 patch inh=16%*
C=CCn1c(SCC(=O)Nc2ccc(O)cc2)nc2sc(CC)cc2c1=O,i,0.02,i,i,i,i,.,.,
CCN(CCNCC(O)COc1ccccc1C(C)C)c1cccc(C)c1 (stereo not drawn),i,-6.4*,i,i,i,i,.,.,hERG ctr=61%*;KCNK9 inh=i;Kir2-1 patch inh=i;TMEM16A reconf=34%*;HEK293 Ca mobil=i;Parental YFP cnt=-1;ClC-1 rat inh=-16
CCOC(=O)c1ccc(NC(=O)Nc2ccc(Cl)cn2)cc1,i,0.91,i,i,i,i,.,.,
CCOc1ccc(C(=O)NCC(=O)NCC2CCCCC2)cc1OCC,i,2.2,i,i,i,i,.,.,
Cc1ccc(-c2nn(-c3ccccn3)c(=O)c3ccccc23)cc1C,i,0.8,i,i,i,i,.,.,
COc1ccc(/C=C/C(=O)O)cc1S(=O)(=O)NCc1cccnc1,i,-0.04,i,i,i,i,.,.,
O=C(O)COc1ccccc1/C=N/NC(=O)CSc1nc2ccccc2n1Cc1ccccc1Cl,i,2.8,i,i,i,i,.,.,hERG ctr=i;KCNK9 inh=i;Kir2-1 patch inh=i
C=CCOc1ccccc1CN1CCCC(CCC(=O)N(C)CCc2ccccn2)C1 (stereo not drawn),i,0.05,i,i,i,i,.,.,
Cn1c(=O)[nH]c(=O)c2c1nc(N1CCN(C(=O)c3ccco3)CC1)n2CCCSc1ncccn1,i,.,.,.,.,.,.,.,
